Measurements taken from the supplement of paper PMC6555819.

Tests used:
Assay in all cases: PBM binding z-score (relative to random genomic background probes); higher = stronger binding; sequences stand for … in GC…GCGATTGACAGCGTAGAATGAAGG
[1] = system: FXR:RXRa (NR concentration 270 nM, RXRa partner concentration 90 nM)
Method in brief: (§1)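 Each nuclear receptor dimer, without ligand, was incubated for 1 h on custom Agilent 4×180K protein-binding microarrays. Binding was detected with antibodies against each partner (one per run), and scanned fluorescence was regression-normalized. The binding z-scores are referenced to random human genomic background probes.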

[2] = system: LXRa:RXRa (NR concentration 270 nM, RXRa partner concentration 90 nM)
Method in brief: as §1

[3] = system: LXRa homodimer (NR concentration 270 nM)
Method in brief: as §1

[4] = system: LXRb:RXRa (NR concentration 270 nM, RXRa partner concentration 90 nM)
Method in brief: as §1

[5] = system: LXRb homodimer (NR concentration 270 nM)
Method in brief: as §1

[6] = system: PPARa:RXRa (NR concentration 270 nM, RXRa partner concentration 90 nM)
Method in brief: as §1

[7] = system: PPARg:RXRa (NR concentration 180 nM, RXRa partner concentration 90 nM)
Method in brief: as §1

[8] = system: PPARg:RXRa 270nM:90nM, anti-RXR (NR concentration 270 nM, RXRa partner concentration 90 nM)
Method in brief: as §1

[9] = system: PPARg:RXRa 30nM:10nM, anti-RXR (NR concentration 30 nM, RXRa partner concentration 10 nM)
Method in brief: as §1

[10] = system: PPARg:RXRa 90nM:30nM, anti-RXR (NR concentration 90 nM, RXRa partner concentration 30 nM)
Method in brief: as §1

[11] = system: PPARg:RXRa DBDmut IVT, anti-RXR (DBD mutation: RXRa K156A/R161A, NR concentration 270 nM, RXRa partner concentration 90 nM)
Method in brief: as §1

[12] = system: PPARg:RXRa IVT, anti-PPARg (NR concentration 270 nM, RXRa partner concentration 90 nM)
Method in brief: as §1

[13] = system: PPARg DBDmut:RXRa IVT, anti-PPARg (DBD mutation: PPARg1 K132A/R137A, NR concentration 270 nM, RXRa partner concentration 90 nM)
Method in brief: as §1

[14] = system: PPARg DBDmut IVT, anti-PPARg (DBD mutation: PPARg1 K132A/R137A, NR concentration 270 nM)
Method in brief: as §1

[15] = system: PPARg homodimer (NR concentration 180 nM)
Method in brief: as §1

[16] = system: PXR:RXRa (NR concentration 270 nM, RXRa partner concentration 90 nM)
Method in brief: as §1

[17] = system: PXR homodimer (NR concentration 270 nM)
Method in brief: as §1

[18] = system: RARa:RXR (NR concentration 270 nM, RXRa partner concentration 90 nM)
Method in brief: as §1

[19] = system: RARa homodimer (NR concentration 270 nM)
Method in brief: as §1

[20] = system: RARb:RXRa (NR concentration 270 nM, RXRa partner concentration 90 nM)
Method in brief: as §1

## GGAACGAGGGCAAAGTTGATGGCATCTGTCGACG
[1]
  PBM binding z-score: 1.36
[2]
  PBM binding z-score: 1.13
[3]
  PBM binding z-score: -0.0159
[4]
  PBM binding z-score: 0.949
[5]
  PBM binding z-score: -0.264
[6]
  PBM binding z-score: 4.09
[7]
  PBM binding z-score: 6.37
[8]
  PBM binding z-score: 6.89
[9]
  PBM binding z-score: 5.45
[10]
  PBM binding z-score: 6.81
[11]
  PBM binding z-score: 4.48
[12]
  PBM binding z-score: 4.33
[13]
  PBM binding z-score: 0.423
[14]
  PBM binding z-score: 0.295
[15]
  PBM binding z-score: 0.411
[16]
  PBM binding z-score: 1.39
[17]
  PBM binding z-score: 0.213
[18]
  PBM binding z-score: 1.59
[19]
  PBM binding z-score: -0.52
[20]
  PBM binding z-score: 2.48

## GGAACGCGGGCATTCGAGTTGATAGCATGGCGAT
[1]
  PBM binding z-score: -0.388
[2]
  PBM binding z-score: -0.465
[3]
  PBM binding z-score: -0.588
[4]
  PBM binding z-score: -1.04
[5]
  PBM binding z-score: -1.3
[6]
  PBM binding z-score: -1.13
[7]
  PBM binding z-score: -0.044
[8]
  PBM binding z-score: -0.711
[9]
  PBM binding z-score: -0.908
[10]
  PBM binding z-score: -0.624
[11]
  PBM binding z-score: -0.393
[12]
  PBM binding z-score: -0.666
[13]
  PBM binding z-score: -1.41
[14]
  PBM binding z-score: -1.44
[15]
  PBM binding z-score: -1.1
[16]
  PBM binding z-score: -0.103
[17]
  PBM binding z-score: -0.449
[18]
  PBM binding z-score: -0.652
[19]
  PBM binding z-score: -1.13
[20]
  PBM binding z-score: -0.209

## TCTAGTTGGTCAAAGGACACACACTCGAAATGCG
[1]
  PBM binding z-score: 1.06
[2]
  PBM binding z-score: 0.757
[3]
  PBM binding z-score: 0.232
[4]
  PBM binding z-score: 1.05
[5]
  PBM binding z-score: 0.181
[6]
  PBM binding z-score: 2.19
[7]
  PBM binding z-score: 4.59
[8]
  PBM binding z-score: 5.5
[9]
  PBM binding z-score: 4.95
[10]
  PBM binding z-score: 5.8
[11]
  PBM binding z-score: 2.42
[12]
  PBM binding z-score: 2.63
[13]
  PBM binding z-score: 1.26
[14]
  PBM binding z-score: 0.871
[15]
  PBM binding z-score: 1.9
[16]
  PBM binding z-score: 0.659
[17]
  PBM binding z-score: 0.4
[18]
  PBM binding z-score: 1.1
[19]
  PBM binding z-score: 1.12
[20]
  PBM binding z-score: 2.02

## ACTAGTTGGTCAGATGAGGTCACACACAATTCGG
[1]
  PBM binding z-score: 3.83
[2]
  PBM binding z-score: 3.41
[3]
  PBM binding z-score: 2.89
[4]
  PBM binding z-score: 3.36
[5]
  PBM binding z-score: 0.869
[6]
  PBM binding z-score: 3.74
[7]
  PBM binding z-score: 2.28
[8]
  PBM binding z-score: 2.43
[9]
  PBM binding z-score: 0.846
[10]
  PBM binding z-score: 1.63
[11]
  PBM binding z-score: 1.63
[12]
  PBM binding z-score: 2.78
[13]
  PBM binding z-score: 1.26
[14]
  PBM binding z-score: 1.93
[15]
  PBM binding z-score: 3.45
[16]
  PBM binding z-score: 5.55
[17]
  PBM binding z-score: 2.21
[18]
  PBM binding z-score: 4.72
[19]
  PBM binding z-score: 2.3
[20]
  PBM binding z-score: 3.3

## CGTCCAAGGTCAGAGTGGTCAGTGAATGCCGAGT
[1]
  PBM binding z-score: 4.91
[2]
  PBM binding z-score: 3.23
[3]
  PBM binding z-score: 0.338
[4]
  PBM binding z-score: 2.49
[5]
  PBM binding z-score: -0.0536
[6]
  PBM binding z-score: 3.83
[7]
  PBM binding z-score: 1.79
[8]
  PBM binding z-score: 2.5
[9]
  PBM binding z-score: 0.0236
[10]
  PBM binding z-score: 1.35
[11]
  PBM binding z-score: 2.5
[12]
  PBM binding z-score: 2.37
[13]
  PBM binding z-score: -0.175
[14]
  PBM binding z-score: -0.939
[15]
  PBM binding z-score: 2.59
[16]
  PBM binding z-score: 2.78
[17]
  PBM binding z-score: 1.03
[18]
  PBM binding z-score: 3.16
[19]
  PBM binding z-score: 0.908
[20]
  PBM binding z-score: 4.8

## CGTCCAGGGTCAATGCTAGGTCAGTGAAAGCATT
[1]
  PBM binding z-score: 6.33
[2]
  PBM binding z-score: 5.16
[3]
  PBM binding z-score: 0.988
[4]
  PBM binding z-score: 4.06
[5]
  PBM binding z-score: -0.00452
[6]
  PBM binding z-score: 5.61
[7]
  PBM binding z-score: 4.11
[8]
  PBM binding z-score: 4.59
[9]
  PBM binding z-score: 1.57
[10]
  PBM binding z-score: 3.18
[11]
  PBM binding z-score: 1.7
[12]
  PBM binding z-score: 3.15
[13]
  PBM binding z-score: -0.224
[14]
  PBM binding z-score: 0.0209
[15]
  PBM binding z-score: 3.59
[16]
  PBM binding z-score: 4.54
[17]
  PBM binding z-score: -0.194
[18]
  PBM binding z-score: 6.03
[19]
  PBM binding z-score: 0.75
[20]
  PBM binding z-score: 4.82
